The record followed here is article PMC4336329 (PLoS ONE, 2015).

Hit rate of the full screen: of about 310,000 compounds, about 14,000 (4.5%) showed an effect of 50% or more. The effect is printed as a negative number. The sample holds strong results, similar compounds and a random draw of the others, so the mix is not that of the screen.
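Note: peak tail current of the secondary pulse compared with the same well before compound.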

Sequence of human ether-à-go-go-related gene (hERG) potassium channel (Q12809 whole entry, looked up): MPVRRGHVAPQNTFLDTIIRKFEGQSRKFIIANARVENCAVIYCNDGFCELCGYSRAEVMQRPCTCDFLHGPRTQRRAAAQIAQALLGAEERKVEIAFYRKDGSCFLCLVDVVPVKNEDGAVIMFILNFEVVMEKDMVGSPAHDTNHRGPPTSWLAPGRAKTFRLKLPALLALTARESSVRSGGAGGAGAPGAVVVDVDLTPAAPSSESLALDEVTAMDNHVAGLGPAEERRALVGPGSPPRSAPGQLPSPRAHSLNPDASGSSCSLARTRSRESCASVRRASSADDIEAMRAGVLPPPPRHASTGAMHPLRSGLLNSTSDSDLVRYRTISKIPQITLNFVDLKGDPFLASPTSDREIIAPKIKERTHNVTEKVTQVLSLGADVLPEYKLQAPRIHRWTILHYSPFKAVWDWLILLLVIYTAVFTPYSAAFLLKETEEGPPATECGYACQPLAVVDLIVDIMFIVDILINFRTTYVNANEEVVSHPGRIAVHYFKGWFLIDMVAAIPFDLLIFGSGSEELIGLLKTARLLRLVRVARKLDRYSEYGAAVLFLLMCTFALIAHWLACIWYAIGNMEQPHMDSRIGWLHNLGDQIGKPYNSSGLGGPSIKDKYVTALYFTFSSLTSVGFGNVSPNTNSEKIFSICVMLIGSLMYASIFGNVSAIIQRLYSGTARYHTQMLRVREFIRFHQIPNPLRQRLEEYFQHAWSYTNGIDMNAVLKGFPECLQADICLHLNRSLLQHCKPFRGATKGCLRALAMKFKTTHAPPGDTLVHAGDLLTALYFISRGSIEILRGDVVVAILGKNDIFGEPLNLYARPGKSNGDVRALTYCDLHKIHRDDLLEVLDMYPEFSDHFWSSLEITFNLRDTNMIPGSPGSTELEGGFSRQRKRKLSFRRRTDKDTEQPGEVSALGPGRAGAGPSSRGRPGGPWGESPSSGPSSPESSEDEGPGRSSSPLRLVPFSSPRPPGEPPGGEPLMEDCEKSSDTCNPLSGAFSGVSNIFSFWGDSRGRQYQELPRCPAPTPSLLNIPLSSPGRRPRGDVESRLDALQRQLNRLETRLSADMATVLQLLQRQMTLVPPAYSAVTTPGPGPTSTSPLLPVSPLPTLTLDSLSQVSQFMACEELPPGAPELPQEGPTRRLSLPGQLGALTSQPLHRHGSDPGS

This assay has as its target human ether-à-go-go-related gene (hERG) potassium channel (human, UniProt Q12809). As to the kind of experiment: primary screen, population patch clamp on CHO cells stably expressing hERG; higher = less effect of the substance.
Consider `O=C(CCC(=O)N1CCSc2ccccc21)NCc1ccc(Cl)cc1`, for which the “hERG current change (%, negative = inhibition) at 10uM” value is -33.8%.

For `CCOC(=O)c1c(-c2ccccc2)oc2ccc(O)c(CN(C)C)c12`, the “hERG current change (%, negative = inhibition) at 10uM” value turned out to be -40.2%.

With `COc1ccc(NC(=O)c2oc3ccc(S(=O)(=O)N4CCOCC4)cc3c2C)cc1`, the “hERG current change (%, negative = inhibition) at 10uM” value is recorded as 3.58%.

Regarding `Cc1ccc2nc3c(c(Nc4ccc5c(c4)OCCO5)c2c1)CCC3.Cl`, the “hERG current change (%, negative = inhibition) at 10uM” value is on record as -51.7%.

With `O=C(C1CCCN(S(=O)(=O)c2cc(Cl)ccc2Cl)C1)N1CCCCCC1` (stereo not shown), the “hERG current change (%, negative = inhibition) at 10uM” value is on record as -62.4%.

In the case of `COc1ccc(-c2c[n+](CC(=O)c3ccccc3)c3n2CCCCC3)cc1.[Br-]`, the “hERG current change (%, negative = inhibition) at 10uM” value is on record as 11.7%.

As for `COc1ccc(-n2c(SCC(=O)O)nc3sc4c(c3c2=O)CCCC4)cc1`, the “hERG current change (%, negative = inhibition) at 10uM” value was 20.3%.

As to `N#CC1(CCCN2CCCCC2)c2ccccc2CCc2ccccc21.O=C(O)C(=O)O`, the “hERG current change (%, negative = inhibition) at 10uM” value is listed as -52.7%.

Turning to `CC1CCCCC1NC(=O)c1cc2c(=O)n3ccccc3nc2n1C` (stereo not shown), the “hERG current change (%, negative = inhibition) at 10uM” value was 4.32%.

Consider `Cc1ccc(C(=O)Nc2cccc(C(F)(F)F)c2)cc1NC(=O)c1nccn1C`, for which the “hERG current change (%, negative = inhibition) at 10uM” value is reported as 1.96%.

For the molecule `CNC(=O)c1csc(Cc2c(Cl)sc3ccc(Cl)cc23)n1`, the “hERG current change (%, negative = inhibition) at 10uM” value is -2.3%.

With `COCCNC(=O)c1ccc2c(Cl)c3c(nc2c1)CCC3`, the “hERG current change (%, negative = inhibition) at 10uM” value is -30.2%.

Consider `CCOc1c(CNCCCSc2nc(C)cc(C)n2)cccc1OC.Cl`, for which the “hERG current change (%, negative = inhibition) at 10uM” value was -11.1%.

Consider `O=C(CSc1ncnc2[nH]ncc12)Nc1nc(-c2ccc(F)c(F)c2)cs1`, for which the “hERG current change (%, negative = inhibition) at 10uM” value stood at 44.7%.

Consider `Cc1nn(Cc2ccccc2)c(C)c1C(=O)OCC(=O)Nc1cccc(S(N)(=O)=O)c1`, for which the “hERG current change (%, negative = inhibition) at 10uM” value is on record as -0.587%.

`CCOC(=O)CCN(Cc1ccccc1)S(=O)(=O)c1csc(C(N)=O)c1`: the “hERG current change (%, negative = inhibition) at 10uM” value is -22.4%.

For the molecule `O=C(COc1coc(CN2CCN(c3ccccc3F)CC2)cc1=O)NC1CCCCC1`, the “hERG current change (%, negative = inhibition) at 10uM” value is listed as -21.6%.

For the molecule `Cc1c(CC(=O)N2CCN(C(=O)C3COc4ccccc4O3)CC2)c(=O)oc2cc(O)ccc12` (stereo not shown), the “hERG current change (%, negative = inhibition) at 10uM” value came to -44.7%.

Consider `CC(C)(C)C1CCc2c(C(=O)NNC(=O)/C=C/C(=O)O)csc2C1` (stereo not shown), for which the “hERG current change (%, negative = inhibition) at 10uM” value is recorded as 10.3%.

As to `CCn1c(SCC(=O)N/N=C/c2ccc(O)c(OC)c2)nc2ccccc21`, the “hERG current change (%, negative = inhibition) at 10uM” value was 2.36%.

Turning to `COc1cccc(CC2(CO)CCCN(Cc3cc(F)ccc3-n3cccn3)C2)c1` (stereo not shown), the “hERG current change (%, negative = inhibition) at 10uM” value is -77.3%.

For the molecule `CCc1ccccc1NC(=O)C1CCCN(c2ncnc3onc(-c4ccc(F)cc4)c23)C1` (stereo not shown), the “hERG current change (%, negative = inhibition) at 10uM” value was 11.2%.

For the molecule `Nc1cc(N)nc(SCC(=O)NCc2ccco2)n1`, the “hERG current change (%, negative = inhibition) at 10uM” value is on record as 9.13%.

Consider `COc1ccc(-n2cc(-c3ccc(Br)cc3)[nH]c2=S)cc1`, for which the “hERG current change (%, negative = inhibition) at 10uM” value is 18%.

As for `CCOc1ccc2nc(N(CCCN(C)C)C(=O)c3ccc(S(=O)(=O)N4CCCC4)cc3)sc2c1.Cl`, the “hERG current change (%, negative = inhibition) at 10uM” value is on record as -70.4%.

As to `CS(=O)(=O)NCC(c1cccnc1)N1CCN(c2ccccc2F)CC1` (stereo not shown), the “hERG current change (%, negative = inhibition) at 10uM” value is reported as -9.77%.

Regarding `CCOc1ccc2[nH]c(=O)c(CN(CC3CCCN3CC)C(=O)NCc3ccccc3)cc2c1` (stereo not shown), the “hERG current change (%, negative = inhibition) at 10uM” value is -63.2%.

Consider `CSc1ccc(/C=N/N2CCN(Cc3ccccc3)CC2)cc1`, for which the “hERG current change (%, negative = inhibition) at 10uM” value is -5.46%.

With `Cl.O=C(Cc1ccccc1)NC1CCN(Cc2ccccc2)CC1`, the “hERG current change (%, negative = inhibition) at 10uM” value came to 1.21%.

For the molecule `N=c1c(S(=O)(=O)c2ccc(Br)cc2)cc2c(=O)n3ccccc3nc2n1C1CCCC1`, the “hERG current change (%, negative = inhibition) at 10uM” value is recorded as 9.15%.

As to `CC(C)N(C(=O)/C=C/c1cccc([N+](=O)[O-])c1)C(C)C`, the “hERG current change (%, negative = inhibition) at 10uM” value was found to be -13.8%.

For `CCCCn1c(C)cc(/C=C(\C#N)C(=O)O)c1C`, the “hERG current change (%, negative = inhibition) at 10uM” value is listed as -80%.

As to `O=C(O)c1ccccc1SCC(=O)N1CCCCC1`, the “hERG current change (%, negative = inhibition) at 10uM” value was 15.2%.

As to `CCOc1ccccc1C(=O)NCC(=O)NC(C)c1ccc(-n2ccnc2)cc1` (stereo not shown), the “hERG current change (%, negative = inhibition) at 10uM” value is -70.9%.

With `O=C(c1ccc2c(c1)OCO2)C1CCCN(Cc2c(F)cccc2Cl)C1` (stereo not shown), the “hERG current change (%, negative = inhibition) at 10uM” value was -32.5%.

With `O=C(NCC1CCN(Cc2ccccc2F)CC1)Nc1ccccc1F`, the “hERG current change (%, negative = inhibition) at 10uM” value is given as -22.5%.

On to `Cc1cccc(-c2nc3ccccc3c3nncn23)c1`, for which the “hERG current change (%, negative = inhibition) at 10uM” value is reported as -12.1%.

On to `N/C(=N\OC(=O)COc1ccccc1)c1ccccn1`, for which the “hERG current change (%, negative = inhibition) at 10uM” value was found to be 13.6%.

Turning to `Cc1ccc2c(c1)-c1ncc(C(=O)c3cc(Br)ccc3O)cc1CO2`, the “hERG current change (%, negative = inhibition) at 10uM” value worked out at 15.7%.

On to `COc1ccc(Cc2nnc(NC(=O)C(C)C)s2)cc1`, for which the “hERG current change (%, negative = inhibition) at 10uM” value is 11.2%.

In the case of `Cc1ccc2nc(SCC(=O)Nc3ccc(C(N)=O)cc3)[nH]c2c1`, the “hERG current change (%, negative = inhibition) at 10uM” value turned out to be 3.74%.

`Cc1ccc(NC(=O)CSc2nnc(-c3ccccn3)n2C)cc1`: the “hERG current change (%, negative = inhibition) at 10uM” value is on record as -28.1%.

As for `COc1ccc(CN2CCN(C(=O)c3cc(C4CC4)nn3-c3ccccc3)CC2)cc1F`, the “hERG current change (%, negative = inhibition) at 10uM” value was -48.6%.
